These compounds were tested on HEK293 WT BDD-FVIII-Gluc (assay: secreted FVIII-Gluc luciferase Z-score vs DMSO control; higher = more FVIII-Gluc secretion). Conditions: 5 µM.
Procedure: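 Natural plant-compound library (480 compounds, ST catalogue IDs) screened on HEK293 cells stably expressing WT BDD-FVIII-Gaussia luciferase fusion at 5 µM. Secreted Gluc activity in the medium is given as a Z-score relative to DMSO controls.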

In order of falling “secreted FVIII-Gluc luciferase Z-score” value:
1. C[C@@H]1O[C@@H](O[C@H]2[C@H](Oc3cc(O)c4c(c3)O[C@H](c3ccc(O)cc3)CC4=O)O[C@H](CO)[C@@H](O)[C@@H]2O)[C@H](O)[C@H](O)[C@H]1O  1.39
2. COc1cc(/C=C/C(=O)N2CCCCC2=O)cc(OC)c1OC  1.28
3. C[C@H](CCC(=O)O)[C@H]1CC[C@H]2[C@@H]3CC[C@@H]4C[C@H](O)CC[C@]4(C)[C@H]3CC[C@]12C  1.27
4. C1CCN2CC3CC(CN4CCCC[C@H]34)C2C1 (some centres undefined)  1.22
5. COc1cc(O)c2c(=O)cc(-c3ccccc3)oc2c1  1.12
6. COc1ccc2c(c1OC)C(=O)O[C@H]2[C@H]1c2c(cc3c(c2OC)OCO3)CCN1C  0.932
7. COc1cccc(-c2oc3ccccc3c(=O)c2O)c1  0.776
8. Cc1cn([C@H]2C[C@H](O)[C@@H](CO)O2)c(=O)[nH]c1=O  0.713
9. COc1c2ccoc2nc2c(OC)c(OCC(O)C(C)(C)O)ccc12 (centres undefined)  0.695
10. O=c1cc(-c2ccccc2O)oc2cc(O)cc(O)c12  0.64
11. COc1ccc2c3c1O[C@H]1C[C@@H](O)C=C[C@@]31CCN(C)C2  0.615
12. CC[C@H](/C=C/[C@@H](C)[C@H]1CC[C@H]2[C@@H]3CC=C4C[C@@H](O)CC[C@]4(C)[C@H]3CC[C@]12C)C(C)C  0.586
13. O=c1[nH]c(=O)c2ncn([C@@H]3O[C@H](CO)[C@@H](O)[C@H]3O)c2[nH]1  0.541
14. O=c1c(O)c(-c2ccc(O)cc2)oc2cc(O)ccc12  0.511
15. CC(=O)Nc1nc2nc[nH]c2c(=O)[nH]1  0.475
16. O=C(O)C1(O)CC(O)C(O)C(O)C1 (centres undefined)  0.456
17. O=c1c(O)c(-c2ccc(O)cc2)oc2ccc(O)cc12  0.433
18. COc1cc2c(cc1OC)C(Cc1ccc(OC)c(OC)c1Oc1cc3c(cc1OC)-c1c(OC)c(OC)cc4c1C(C3)N(C)CC4)N(C)CC2 (centres undefined)  0.304
19. O=c1cc[nH]c(=S)[nH]1  0.275
20. C[C@H]1C[C@]2(O[C@@H]2C)C(=O)O[C@@H]2CCN(C)C/C=C(/COC(=O)[C@]1(C)O)C2=O  0.213
21. O=c1cc(-c2ccccc2O)oc2ccc3ccccc3c12  0.197
22. C=CC(C)(O)CCCC(C)CCCC(C)CCCC(C)C (centres undefined)  0.179
23. O=C(/C=C/c1ccc(O)cc1)c1c(O)cc(O)cc1O  0.157
24. COc1ccc2[nH]cc(CCNC(C)=O)c2c1  0.108
25. CO[C@@H]1[C@@H](O[C@@H]2O[C@H](C)[C@@H](O[C@H]3C[C@@](C)(O)[C@@H](OC(=O)CC(C)C)[C@H](C)O3)[C@H](N(C)C)[C@H]2O)[C@@H](CC=O)C[C@@H](C)[C@@H](O)/C=C/C=C/C[C@@H](C)OC(=O)C[C@H]1OC(C)=O  0.0728
26. O=C(O)CCCCC1CCSS1 (centres undefined)  -0.0345
27. CN1CCc2cc3c(cc2C(=O)Cc2ccc4c(c2C1)OCO4)OCO3  -0.0429
28. O=C1c2c(O)cc(O)cc2OC(c2ccc(O)c(O)c2)C1O (centres undefined)  -0.135
29. O=c1c(O)c(-c2ccc(O)cc2)oc2cc(O)cc(O)c12  -0.239
30. Cc1ccc(C(=O)[C@@H]2[C@H]3C4COC(O4)C(=O)[C@@H]3[C@H]3C=Cc4ccccc4N32)cc1 (some centres undefined)  -0.368
31. CCC(C)C(=O)O[C@H]1C[C@@H](C)C=C2C=C[C@H](C)[C@H](CC[C@@H]3C[C@@H](O)CC(=O)O3)[C@H]21 (some centres undefined)  -0.369
32. N[C@H](CCC(=O)O)C(=O)O  -0.453
33. COc1ccccc1-c1oc2ccccc2c(=O)c1O  -0.65
34. COc1ccc(C(=O)C2C3C4COC(O4)C(=O)C3C3C=Cc4ccccc4N32)c(OC)c1 (centres undefined)  -0.809
35. O=c1cc(-c2cccc(O)c2O)oc2ccccc12  -0.852
36. CC1CC2(C)Oc3ccccc3C3OCC1(COC(=O)Nc1ccccc1)C(C)C32 (centres undefined)  -0.945
37. COC1OC2COC(c3ccccc3)OC2C(O)C1O (centres undefined)  -1.04
38. COC(=O)[C@H]1[C@H]2C[C@H]3c4[nH]c5ccccc5c4CCN3C[C@@H]2CC[C@@H]1O  -1.15
39. CC[C@@H]1OC(=O)[C@@H](C)[C@H](O[C@H]2C[C@@](C)(OC)[C@@H](O)[C@H](C)O2)C(C)[C@H](O[C@H]2O[C@@H](C)C[C@@H](N(C)C)[C@@H]2O)[C@@](C)(O)C[C@H](C)C(=O)[C@@H](C)[C@H](O)[C@@]1(C)O (some centres undefined)  -1.17

Reference: the supplement of paper PMC12024529
